These results are taken from PubChem BioAssay (NCI).

Each structure is given as a SMILES string. About 79,000 compounds went through this panel and 15% of them were active in at least one assay; those are over-represented in the sample as a whole. Unmarked numbers belong to inactive results. Calls of active or inactive are those of the source. No stated cut-off is given here; in the data, active means growth inhibition above about 70%; inactive means the rest.

A short description of assay [1]: NCI Yeast Anticancer Drug Screen. Data for the rad50 strain (AID 155).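 Further: 0% = growth of vehicle-only cultures of the same strain.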 The conditions noted are these: S. cerevisiae rad50 strain growth inhibition, stronger effect = higher value. A digest of the protocol: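 Readout: growth inhibition relative to vehicle-treated cultures. Compound exposure was carried out in a genetically defined yeast strain deficient in DNA damage repair.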

A short description of assay [2]: NCI Yeast Anticancer Drug Screen. Data for the mec2-1 strain (AID 157). The conditions noted are these: S. cerevisiae mec2-1 strain, stronger effect = higher value. A digest of the protocol: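 Mutant yeast (mec2-1) grown with compound; growth inhibition relative to vehicle control reported.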
A short description of assay [3]: NCI Yeast Anticancer Drug Screen. Data for the sgs1 mgt1 strain (AID 161).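 Further: 0% = growth of cultures given vehicle only.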 The conditions noted are these: S. cerevisiae sgs1 mgt1 strain, stronger effect = higher value. Summed up:
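This yeast growth screen uses a strain with defined DNA-repair lesions; compound-treated growth is compared with vehicle-treated growth.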

Assay [4] is described as follows: NCI Yeast Anticancer Drug Screen. Data for the cln2 rad14 strain (AID 165).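 Further: 0% = growth equal to vehicle treated cultures.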 To be noted: S. cerevisiae cln2 rad14 strain, stronger effect = higher value. Summed up:
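Readout is yeast growth inhibition versus vehicle-treated controls, using a strain with cln2 and rad14 alterations exposed to compound.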

Assay [5] can be described thus: NCI Yeast Anticancer Drug Screen. Data for the bub3 strain (AID 167). The conditions noted are these: S. cerevisiae bub3 mutant strain, stronger effect = higher value. A digest of the protocol:
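Readout: yeast growth inhibition, expressed relative to vehicle-only wells. The test organism is a mutant strain from a panel with lesions in DNA repair or checkpoint genes.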

Assay [6] can be described thus: NCI Yeast Anticancer Drug Screen. Data for the mlh1 rad18 strain (AID 175). The conditions noted are these: S. cerevisiae mlh1 rad18 strain growth inhibition, stronger effect = higher value. Summed up:
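Genetically defined yeast (DNA repair-deficient) exposed to compounds; growth inhibition determined relative to vehicle.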

The mark [7] stands for this setting: at 5.0 µM (retest, dose inferred, filed as 0.5).
The mark [8] stands for this setting: at 50.0 µM (retest, dose inferred, filed as 5.0).

Consider `CC(=O)Oc1c(C)cc(C)cc1Cc1cc(C(C)=O)cc(Cc2cc(C)cc(C)c2OC(C)=O)c1OC(C)=O`, for which the growth inhibition was 30% in assay [1] (setting [7]); 91% (active) in assay [1] (setting [8]); 94.5% (active) in assay [1] (at 50.0 µM); 17% in assay [2] (setting [7]); 88% (active) in assay [2] (setting [8]); 93.2% (active) in assay [2] (at 50.0 µM). For the same molecule, the growth inhibition is 47% in assay [3] (setting [7]); 91% (active) in assay [3] (setting [8]); 95.6% (active) in assay [3] (at 50.0 µM); 28% in assay [4] (setting [7]); 88% (active) in assay [4] (setting [8]); 97% (active) in assay [4] (at 50.0 µM). Further, the growth inhibition in assay [5] (setting [7]) is 22%; in assay [5] (setting [8]) it was 87% (active); in assay [5] (at 50.0 µM), 94.3% (active); in assay [6] (setting [7]) it was 46%; in assay [6] (setting [8]), 91% (active); in assay [6] (at 50.0 µM) it was 92.5% (active).

Regarding `CCOC(=O)Oc1ccc(C)cc1[N+](=O)[O-]`, the growth inhibition was -1% in assay [1] (setting [7]); 13% in assay [1] (setting [8]); 67.6% in assay [1] (at 50.0 µM); -4% in assay [2] (setting [7]); 1% in assay [2] (setting [8]); 31.1% in assay [2] (at 50.0 µM). Moreover, the growth inhibition in assay [3] (setting [7]) was -1%; in assay [3] (setting [8]) it was 2%; in assay [3] (at 50.0 µM) it was 47.5%; in assay [4] (setting [7]), 2%; in assay [4] (setting [8]) it was 12%; in assay [4] (at 50.0 µM) it was 55.6%. The growth inhibition is -1% in assay [5] (setting [7]); 4% in assay [5] (setting [8]); 23.6% in assay [5] (at 50.0 µM); -3% in assay [6] (setting [7]); 20% in assay [6] (setting [8]); 88.3% (active) in assay [6] (at 50.0 µM).

`COc1ccc(OC)c(CC(Cl)(C#N)C#N)c1`: the growth inhibition is 33% in assay [1] (setting [7]); 99% (active) in assay [1] (setting [8]); 98.2% (active) in assay [1] (at 50.0 µM); 48% in assay [2] (setting [7]); 100% (active) in assay [2] (setting [8]); 99.8% (active) in assay [2] (at 50.0 µM). Further, the growth inhibition is 48% in assay [3] (setting [7]); 99% (active) in assay [3] (setting [8]); 99.7% (active) in assay [3] (at 50.0 µM); 20% in assay [4] (setting [7]); 99% (active) in assay [4] (setting [8]); 99% (active) in assay [4] (at 50.0 µM). Further, the growth inhibition is 34% in assay [5] (setting [7]); 99% (active) in assay [5] (setting [8]); 99.8% (active) in assay [5] (at 50.0 µM); 61% in assay [6] (setting [7]); 99% (active) in assay [6] (setting [8]); 99.6% (active) in assay [6] (at 50.0 µM).

Regarding `CC/C=C\C/C=C\C/C=C\CCCCCCCC(=O)OCC(O)CO` (stereo not given), the growth inhibition is 0% in assay [1] (setting [7]); 4% in assay [1] (setting [8]); 22.9% in assay [1] (at 50.0 µM); 0% in assay [2] (setting [7]); 37% in assay [2] (setting [8]); 88.1% (active) in assay [2] (at 50.0 µM). Further, the growth inhibition in assay [3] (setting [7]) is 0%; in assay [3] (setting [8]), 48%; in assay [3] (at 50.0 µM) it was 86.8% (active); in assay [4] (setting [7]), 1%; in assay [4] (setting [8]) it was 10%; in assay [4] (at 50.0 µM), 42.9%. Also, the growth inhibition in assay [5] (setting [7]) was -2%; in assay [5] (setting [8]) it was 83% (active); in assay [5] (at 50.0 µM), 53.4%; in assay [6] (setting [7]), 2%; in assay [6] (setting [8]), 24%; in assay [6] (at 50.0 µM), 52.5%.

In the case of `CC(C)OC1=C(Cl)C(=O)c2c(cccc2[N+](=O)[O-])C1=O`, the growth inhibition was 32% in assay [1] (setting [7]); 99% (active) in assay [1] (setting [8]); 26.8% in assay [1] (at 50.0 µM); 38% in assay [2] (setting [7]); 100% (active) in assay [2] (setting [8]); 99.1% (active) in assay [2] (at 50.0 µM). Moreover, the growth inhibition in assay [3] (setting [7]) was 48%; in assay [3] (setting [8]), 99% (active); in assay [3] (at 50.0 µM) it was 99.4% (active); in assay [4] (setting [7]), 19%; in assay [4] (setting [8]), 100% (active); in assay [4] (at 50.0 µM), 88.5% (active). For the same molecule, the growth inhibition was 38% in assay [5] (setting [7]); 94% (active) in assay [5] (setting [8]); 98.5% (active) in assay [5] (at 50.0 µM); 41% in assay [6] (setting [7]); 100% (active) in assay [6] (setting [8]); 71% (active) in assay [6] (at 50.0 µM).

On to `NCCC(N)P(=O)(O)O` (stereo not given), for which the growth inhibition in assay [1] (setting [7]) was -166%; in assay [1] (setting [8]), -150%; in assay [1] (at 50.0 µM), 20.6%; in assay [2] (setting [7]), -46%; in assay [2] (setting [8]) it was -48%; in assay [2] (at 50.0 µM), 16.2%. Further, the growth inhibition in assay [3] (setting [7]) is -61%; in assay [3] (setting [8]), -60%; in assay [3] (at 50.0 µM), -3.9%; in assay [4] (setting [7]), -61%; in assay [4] (setting [8]), -51%; in assay [4] (at 50.0 µM), 16.6%. Besides, the growth inhibition in assay [5] (setting [7]) was -74%; in assay [5] (setting [8]), -71%; in assay [5] (at 50.0 µM), 13%; in assay [6] (setting [7]), -141%; in assay [6] (setting [8]) it was -111%; in assay [6] (at 50.0 µM) it was 0.45%.

Consider `Cc1ccc(OC/C=C/c2cccc(C#N)c2)cc1`, for which the growth inhibition was -3% in assay [1] (setting [7]); 2% in assay [1] (setting [8]); -0.45% in assay [1] (at 50.0 µM); 3% in assay [2] (setting [7]); -2% in assay [2] (setting [8]); 11.2% in assay [2] (at 50.0 µM). The growth inhibition was 0% in assay [3] (setting [7]); 18% in assay [3] (setting [8]); -2.05% in assay [3] (at 50.0 µM); -6% in assay [4] (setting [7]); -11% in assay [4] (setting [8]); 44% in assay [4] (at 50.0 µM). Besides, the growth inhibition is 0% in assay [5] (setting [7]); 12% in assay [5] (setting [8]); -0.9% in assay [5] (at 50.0 µM); -5% in assay [6] (setting [7]); -1% in assay [6] (setting [8]); 43.5% in assay [6] (at 50.0 µM).

In the case of `Cc1ccc(S(=O)(=O)N/N=c2\c(C)c(C3=NS(=O)(=O)c4cc(S(N)(=O)=O)c(Cl)cc4N3)oc3c(Cl)cc(Cl)cc23)cc1`, the growth inhibition in assay [1] (setting [7]) was 40%; in assay [1] (setting [8]), 63%; in assay [1] (at 50.0 µM) it was 77.9% (active); in assay [2] (setting [7]), 32%; in assay [2] (setting [8]), 55%; in assay [2] (at 50.0 µM) it was 47%. Further, the growth inhibition in assay [3] (setting [7]) is 28%; in assay [3] (setting [8]), 59%; in assay [3] (at 50.0 µM), 56.5%; in assay [4] (setting [7]), 33%; in assay [4] (setting [8]), 60%; in assay [4] (at 50.0 µM), 65.9%. Moreover, the growth inhibition in assay [5] (setting [7]) was 33%; in assay [5] (setting [8]), 73% (active); in assay [5] (at 50.0 µM), 60.5%; in assay [6] (setting [7]) it was 44%; in assay [6] (setting [8]), 69%; in assay [6] (at 50.0 µM), 59.2%.

As for `COC(=O)C1=C(C(=O)OC)C2C(C)=CC(C)=CN2C(C(=O)OC)=C1C(=O)OC` (stereo not given), the growth inhibition in assay [1] (setting [7]) is -1%; in assay [1] (setting [8]), -7%; in assay [1] (at 50.0 µM), 11.2%; in assay [2] (setting [7]), 0%; in assay [2] (setting [8]), 2%; in assay [2] (at 50.0 µM), 5.8%. The growth inhibition in assay [3] (setting [7]) was -10%; in assay [3] (setting [8]) it was 4%; in assay [3] (at 50.0 µM) it was 2.3%; in assay [4] (setting [7]) it was -2%; in assay [4] (setting [8]) it was -5%; in assay [4] (at 50.0 µM), 74.3% (active). The growth inhibition in assay [5] (setting [7]) is 2%; in assay [5] (setting [8]), -3%; in assay [5] (at 50.0 µM), -6.7%; in assay [6] (setting [7]) it was -4%; in assay [6] (setting [8]), -4%; in assay [6] (at 50.0 µM) it was 25.4%.

As to `COc1ccc(/C(Cl)=C(\C=O)c2ccc(Cl)cc2)cc1OC`, the growth inhibition in assay [1] (setting [7]) was 6%; in assay [1] (setting [8]), 61%; in assay [1] (at 50.0 µM) it was 4.15%; in assay [2] (setting [7]) it was -8%; in assay [2] (setting [8]), 35%; in assay [2] (at 50.0 µM), 13.4%. For the same molecule, the growth inhibition in assay [3] (setting [7]) was -17%; in assay [3] (setting [8]), 56%; in assay [3] (at 50.0 µM), 21.6%; in assay [4] (setting [7]), 7%; in assay [4] (setting [8]), 49%; in assay [4] (at 50.0 µM) it was 0.1%. The growth inhibition was 4% in assay [5] (setting [7]); 70% (active) in assay [5] (setting [8]); 13.6% in assay [5] (at 50.0 µM); -5% in assay [6] (setting [7]); 68% in assay [6] (setting [8]); 24.1% in assay [6] (at 50.0 µM).
